Results published in ChEMBL document CHEMBL1157539, “Thousands of chemical starting points for antimalarial lead identification” (Nature, 2010).

The molecules below were run on HepG2 (assay: GSK_TCMDC: Percent inhibition of human HepG2 cell line. Test compounds present at 10uM.).
Type: functional

| Compound | Inhibition [%] |
| --- | --- |
| Cc1c(F)cc(C(=O)NC2CC2)cc1-c1ccc2c(c1)c(C)nn2S(=O)(=O)c1cccs1 | 34 |
| C=C[C@]1(C)C[C@@H](OC(=O)c2cncn(COC)c2=O)[C@]2(C)[C@H](C)CC[C@]3(CCC(=O)[C@H]32)[C@@H](C)[C@@H]1O | 0 |
| NC1CCN(c2nc(NCCCc3ccc(O)cc3)nc(NCc3ccccc3-c3ccc(C(F)(F)F)cc3)n2)CC1.O=C(O)C(F)(F)F | 15 |
| Br.Oc1ccc2nc(N3CCNCC3)nc(NCCCc3ccccc3)c2c1 | 14 |
| OC(CNCc1ccccc1OCc1ccccc1)c1cccc(Cl)c1 (configuration not stated) | 0 |
| COc1cc(NCC(C)CNCc2cn(Cc3ccccc3)c3ccccc23)nc2ccccc12 (configuration not stated) | 21 |
| O=C(NC1CCN(Cc2ccccc2)CC1)c1ccc(-c2nc3cc(Cl)c(Cl)cc3[nH]2)c(F)c1 | 4 |
| CCOC(=O)c1cc(C(=O)NCCCCN2CCC(c3ccc(CC)cc3OCC)CC2)ccc1-c1ccc(C(F)(F)F)cc1 | 74 |
| O=C(Nc1ccc(F)c([N+](=O)[O-])c1)Nc1cc(C(F)(F)F)ccc1Cl | 5 |
| Cc1ccc(F)c(CN2CCC(N3CC(c4ccccc4)(c4ccccc4)OC3=O)CC2)c1Cl | 11 |
| NC1CCN(Cc2cccc(-c3csc(-c4nc5ccccc5[nH]4)c3)c2)C1.O=C(O)C(F)(F)F (configuration not stated) | 10 |
| O=C(C=Cc1ccc(-c2ccccc2)cc1)N1CCC(CCN2CCC(c3c[nH]c4ccccc34)CC2)CC1 | 44 |
| CCC(C)c1ccc(NC(=O)c2ccc(S(=O)(=O)Nc3ccc(OC)c(N4CCN(CC5CC5)CC4)c3)cc2)cc1.O=C(O)C(F)(F)F (configuration not stated) | 24 |
| CN(C)c1ccc(CN2CCCCC(NC(=O)c3cc(-c4ccccc4Cl)cs3)C2)cc1.O=C(O)C(F)(F)F (configuration not stated) | 10 |
| CC(O)C(=O)O.COc1cc(Cc2cnc(N)nc2N)c2c(c1OC)OC(C)(C)C=C2 | 7 |
| Cc1ccccc1C1CCN(C2CCC(NC(=O)/C=C/c3c[nH]c4ccccc34)CC2)CC1 (configuration not stated) | 30 |
| O=C(O)C(F)(F)F.O=S(=O)(NCCN1CCCC1)c1ccc(-c2cccc(CNCc3ccccc3)c2)s1 | 44 |
| COc1ccc(CN2CCCN(Cc3cccc(NC(=O)c4ccc5ccccc5c4)c3)CC2)cc1.O=C(O)C(F)(F)F | 27 |
| COc1ccc2nccc(N3CCC(CCNCc4ccc5c(n4)NC(=O)CO5)CC3)c2c1.Cl | 22 |
| Cc1cc(C(=O)Nc2ccc3c(c2)CCN3C2CCN(Cc3csc4ccccc34)C2)no1 (configuration not stated) | 1 |
| COc1ccc2ncc(C#N)c(CCN3CCC(NCc4ccc5c(c4)OCCO5)CC3)c2c1.Cl | 12 |
| Cc1n[nH]c2cc(F)c(-c3cc(OC[C@@H](N)Cc4ccccc4)cnc3-c3ccoc3)cc12.O=C(O)C(F)(F)F | 22 |
| O=C(NC1CCCc2ccccc21)C1CCCN(C(=O)c2ccc(O)c(-c3ccc(Cl)c(Cl)c3)c2)C1 (configuration not stated) | 0 |
| O=C(Nc1ccc(Cl)c(Cl)c1)Nc1ccc2nccc(N3CCN(Cc4ccccc4)CC3)c2c1 | 31 |
| CCOC(=O)c1ccc(-c2cnc(N)c(-c3nc4cccc(C)c4[nH]3)c2)cc1 | 43 |
| COC(=O)CCCCOc1c(OC)cc(Cc2cnc(N)nc2N)cc1OC | 0 |
| O=C(/C=C/c1ccc(Cl)c(Cl)c1)NCCCCCN1CC[C@H](NC(=O)c2sc3ccccc3c2Cl)C1 | 26 |
